From PubChem
SW480 rereplic: A quantitative high throughput screen for small molecules that induce DNA re-replication in SW480 colon adenocarcinoma cells; SW480 DNA re-replication, Hoechst DNA content imaging, 48 h; Potency, µM (highest dose often 46.1 µM), actives largely listed as activators; hit rate 1.8% among 340,000; note: nearly all actives have a fitted effect of over 55% in size
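Hoechst fluorescence of nuclei (405 nm excitation, 500-530 nm emission) measured by plate-scanning imager after 48 hr compound exposure at 37 C; re-replication scored as increased number of nuclei with elevated intensity.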
ELG1 DNA repair: qHTS screen for small molecules that inhibit ELG1-dependent DNA repair in human embryonic kidney (HEK293T) cells expressing luciferase-tagged ELG1 | Potency, µM (series often up to 46.1 µM), usual class: inhibitors | AID 504467, 2011 | HEK293T ELG1-luciferase reporter, luminescence, 16 h; DNA damage induced by 5-fluorouridine | hit rate 2.3% among 330,000; note: nearly all actives have a fitted effect of over 55% in size
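Luminescence from the luciferase reporter, measured 30 min after ONE-Glo reagent at room temperature, was the read-out. Beforehand, 2,000 cells per well were exposed for 16 hr at 37 °C to 5-fluorouridine together with compound or vehicle.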
MCF10A rerep: A quantitative high throughput screen for small molecules that induce DNA re-replication in MCF 10a normal breast cells | MCF 10A DNA re-replication, Hoechst nuclear intensity, 48 h | Potency, µM (doses to about 46.1 µM), actives largely listed as activators | hit rate 2.9% among 350,000 | AID 624296, 2012; note: nearly all actives have a fitted effect of over 50% in size
KB-V1 MDR tox: qHTS assay for MDR1-selective chemotherapeutics: Primary screen using the drug-selected MDR subline cells KB-V1 | KB-V1 MDR cells viability, CellTiter-Glo, 72 h | hit rate 3.4% among 400,000 | AID 1347076, 2019 | Potency, µM (highest dose often 46.1 µM), actives largely listed as cytotoxic; note: nearly all actives have a fitted effect of over 60% in size
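KB-V1 cells (P-gp-expressing MDR subline of KB-3-1) in phenol-red-free DMEM with 10% FBS were exposed to library compounds over a concentration series for 72 h at 37 degrees C. Viability read by CellTiter-Glo luminescence; concentration-effect curves fitted after normalization.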
KB-3-1 tox: qHTS assay for MDR1-selective chemotherapeutics: Primary screen using the parental adenocarcinoma cell KB-3-1. KB-3-1 viability, CellTiter-Glo ATP luminescence, 72 h. Potency, µM (titrated, usually from 46.1 µM), most hits filed as cytotoxic. hit rate 1.4% among 400,000; note: nearly all actives have a fitted effect of over 60% in size
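72 h, 37 °C compound treatment of KB-3-1 parental cells; CellTiter-Glo added, 10 min, luminescence read. Data corrected against DMSO-only plates and normalized before curve fitting.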
Each line names hits and unclear results; the compound was inactive in the other large screens. In the library only some 8.1% were active in any assay of this set; here they are far more common. Calls come from the whole dose curve; as a rule, active = well fitted curve in the direction sought with a large enough effect; inconclusive = small, poorly fitted or top-dose-only effect, or another doubt; inactive = no such curve, though single readings can be large; an effect the other way counts as inactive or inconclusive.

C=CCN=C1S/C(=C\N(C)C)C(=O)N1S(=O)(=O)c1ccc(C)cc1	ELG1 DNA repair 2.1µM
Cc1ccccc1C(=O)N1CCN(c2ccc([N+](=O)[O-])c(NCc3cccnc3)c2)CC1	ELG1 DNA repair inconclusive, KB-V1 MDR tox 4.1µM
CCOC(=O)CNc1nc(C(C)(C)C)nc2c1nnn2Cc1ccccc1Cl	ELG1 DNA repair inconclusive, MCF10A rerep inconclusive, KB-V1 MDR tox 5.8µM, KB-3-1 tox inconclusive
CCOC(=O)C1CCCN(S(=O)(=O)Cc2ccccc2)C1 (stereo unspecified)	none
COc1ccc(-n2nc([N+](=O)[O-])c(=NCc3ccc4c(c3)OCO4)n2O)cc1	ELG1 DNA repair inconclusive, KB-V1 MDR tox 20.6µM
CC1CCN(c2nc(-c3cccnc3)nc3scc(-c4ccccc4)c23)CC1	MCF10A rerep inconclusive
O=C(Nc1cccc(Br)c1)c1cccc(OC(=S)N2CCOCC2)c1	ELG1 DNA repair 15µM, MCF10A rerep inconclusive, KB-V1 MDR tox inconclusive, KB-3-1 tox inconclusive
CCOc1ccc(S(=O)(=O)N(C(=O)c2ccco2)c2cc3sc(=O)oc3c3ccccc23)cc1	ELG1 DNA repair inconclusive, MCF10A rerep inconclusive, KB-V1 MDR tox inconclusive
Cc1ccccc1Oc1nc2ccccn2c(=O)c1/C=C(\C#N)C(=O)Nc1c(C)n(C)n(-c2ccccc2)c1=O	none
COc1ccc(OC)c(/C=C/c2ccnc3ccccc23)c1	SW480 rereplic 12µM, MCF10A rerep 5.2µM, KB-V1 MDR tox 5.2µM, KB-3-1 tox inconclusive (no result: ELG1 DNA repair)
O/N=C/c1ccc(OCc2ccccc2)c(Br)c1	SW480 rereplic inconclusive, ELG1 DNA repair inconclusive, MCF10A rerep 26µM, KB-V1 MDR tox 12µM, KB-3-1 tox inconclusive
Fc1ccc(CNCCCSc2nnnn2-c2ccccc2)cc1	none (no result: SW480 rereplic, ELG1 DNA repair, MCF10A rerep)
O=C(/C=C/c1ccco1)NC(=S)Nc1cccc([N+](=O)[O-])c1	SW480 rereplic inconclusive, MCF10A rerep inconclusive, KB-V1 MDR tox inconclusive, KB-3-1 tox inconclusive
C=CCn1c(SCc2ccc(Cl)cc2)nc2c1c(=O)[nH]c(=O)n2C	KB-V1 MDR tox 16µM
CC(=O)Oc1ccc(N2C(=O)C3C(C2=O)C(C(=O)c2ccc(Cl)cc2)N2CCCC32)cc1 (stereo unspecified)	SW480 rereplic 4.6µM, ELG1 DNA repair inconclusive, MCF10A rerep 18µM, KB-V1 MDR tox inconclusive, KB-3-1 tox 18µM
Cn1c(-c2ccc3c(c2)OCO3)cnc1NCc1cccc(Cl)c1	MCF10A rerep inconclusive, KB-V1 MDR tox inconclusive
CN(c1ccc(OCC(=O)Nc2nc3ccccc3s2)cc1)S(=O)(=O)c1ccccc1	ELG1 DNA repair 8.2µM, KB-V1 MDR tox inconclusive
CCN(c1ccccc1)S(=O)(=O)c1ccc(C(=O)NCC2(N(C)C)CCCCC2)cc1	SW480 rereplic inconclusive, MCF10A rerep inconclusive
COc1ccc(C2CC(=O)c3cnc(N4CCN(Cc5ccccc5)CC4)nc3C2)cc1 (stereo unspecified)	ELG1 DNA repair inconclusive
O=C(O)CSc1c(-c2ccccc2)c2cc(Cl)ccc2[nH]c1=O	none
COc1ccc(CNc2nc(C)cc(C)c2C#N)cc1	none
Clc1nc(NCc2ccco2)c2ccccc2n1	none (no result: SW480 rereplic, ELG1 DNA repair, MCF10A rerep)
Cc1cc(C)c2c(CN3CCCCC3)cc(=O)oc2c1	none
COc1ccccc1-c1cc(C(F)(F)F)nc(S(=O)(=O)CCCC(=O)NC(C)C)n1	SW480 rereplic 2.91µM, ELG1 DNA repair inconclusive, MCF10A rerep 6.31µM, KB-V1 MDR tox inconclusive, KB-3-1 tox inconclusive
COc1cc2oc(=O)cc(-c3ccc(-c4ccc(C)cc4)cc3)c2c(OC)c1OC	none
C/C(=N\Nc1cc(-c2ccccc2)nc(-c2ccc(Br)cc2)n1)c1cccc(N)c1	SW480 rereplic inconclusive, MCF10A rerep inconclusive, KB-V1 MDR tox 14.6µM (no result: ELG1 DNA repair)
CCc1nc2ccccc2c(C(=O)OCC(=O)Nc2cccc(S(=O)(=O)N3CCOCC3)c2)c1C	SW480 rereplic inconclusive, ELG1 DNA repair inconclusive, KB-V1 MDR tox 6.5µM, KB-3-1 tox 21µM
COc1ccc(N2CCN(Cc3nc4c(c(=O)[nH]c(=O)n4C)n3CCCc3ccccc3)CC2)cc1	SW480 rereplic inconclusive, ELG1 DNA repair 8.9µM, KB-V1 MDR tox inconclusive
CCOC(=O)NC(NC(=O)OCC)C(=O)c1ccccc1	KB-V1 MDR tox inconclusive
Nc1c(C(=O)N2CCOCC2)sc(=S)n1-c1ccccc1	KB-V1 MDR tox inconclusive
